# Screens as filed in PubChem BioAssay.
# D1 antag – blocks dopamine activation of the human D1 receptor. HEK293 TREx D1 cells, calcium flux, dopamine EC80; active compounds read low. activity change, negative = inhibition, % at 10 µM. actives 3.2% (n = 360,000); in the data active = activity change below about -30%; also: % is scaled to controls: 0 for no effect and ±100 for the full control effect
# Target sequence (P21728 whole entry, looked up): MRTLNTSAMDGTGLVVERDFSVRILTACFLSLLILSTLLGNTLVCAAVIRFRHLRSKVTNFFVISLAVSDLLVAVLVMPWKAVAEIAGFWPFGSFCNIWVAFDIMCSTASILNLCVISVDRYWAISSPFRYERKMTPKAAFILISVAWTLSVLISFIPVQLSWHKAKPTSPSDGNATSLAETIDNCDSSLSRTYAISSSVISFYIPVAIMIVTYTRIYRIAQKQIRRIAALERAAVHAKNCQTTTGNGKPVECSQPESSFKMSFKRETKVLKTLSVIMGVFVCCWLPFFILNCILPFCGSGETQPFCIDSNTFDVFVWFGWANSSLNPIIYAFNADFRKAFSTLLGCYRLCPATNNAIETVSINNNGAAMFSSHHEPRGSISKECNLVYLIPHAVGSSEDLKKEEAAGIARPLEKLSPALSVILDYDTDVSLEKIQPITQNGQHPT
#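 Tetracycline-induced HEK293 T-REx cells with force-coupled D1 receptor were loaded with a no-wash calcium dye. Compound was added after a 10 s baseline and read kinetically for 180 s; EC80 dopamine was then added and calcium flux followed another 180 s.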
# DRD3 antagonist – antagonists of human D3 dopamine receptor; max response, negative = inhibition, %; D3R cells, DiscoveRx beta-arrestin luminescence, antagonist mode; active compounds read low; actives 2.5% (n = 360,000); AID 652054; in the data active = max response below about -50%; inconclusive = no clear call, values can overlap the other calls; also: % is scaled to controls: 0 for no effect and ±100 for the full control effect
#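 Cells expressing the human receptor were seeded at 1500 cells/well, incubated overnight at 37 degrees C in 5% CO2, then exposed to library compounds with dopamine controls for 90 minutes at 37 degrees C before luminescent detection.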
# D1 potentiator – enhances dopamine response at the human D1 receptor. P21728. potentiation, % at 10 µM. actives 0.036% (n = 360,000). HEK293 TREx D1 cells, calcium flux, dopamine EC20 potentiation; in the data active = potentiation above about 30%; also: 0% is about no effect
# D1 ag – agonists of human D1 dopamine receptor; HEK293 T-REx D1 cells, calcium flux, agonist mode; activation, % at 2 µM; actives 1% (n = 360,000); AID 504660; in the data active = activation above about 30%; also: 0% is about no effect
#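 Tetracycline-induced HEK293 TREx D1 cells, force-coupled to calcium signalling, were dye-loaded with a no-wash calcium kit. Compound was pin-added after a 10 s baseline. Fluorescence was read kinetically at 1 cycle/s for 180 s, with calcium rises flagged as agonism.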
# D3 ag – D3 dopamine receptor (human) agonism | P35462 | D3R DiscoveRx beta-arrestin cells, luminescence, 90 min | max activation, % | actives 0.58% (n = 410,000); in the data active = max activation above about 30%; also: 0% is about no effect
#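 Agonist mode: compounds and dopamine controls were applied to plated cells for 90 min at 37 degrees C after an overnight attachment at 1500 cells/well. Luminescent read-out followed 30 - 60 minutes at room temperature with DiscoveRx detection reagent.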
# * hit, by the source's call; ? = inconclusive; . = no result given; ! = a repeat was not active. Hits are enriched below; roughly 6% of the tested compounds scored in any of these assays.
SMILES,D1 antag,DRD3 antagonist,D1 potentiator,D1 ag,D3 ag
CCNC(=O)c1ccc2c(c1)sc1nc(-c3cccc(OC)c3)cn12,-4,.,0,1,4
Oc1ccc(/C=N/Nc2nn3cnnc3c3ccccc23)cc1,-51*,1,-1,0,2
COc1ccc(NC(=O)Cn2ccn(-c3ccc(F)c(F)c3)c(=O)c2=O)cc1Cl,2,.,1,2,-10
Cc1cc(-c2ccc(S(=O)(=O)Nc3cc(Cl)ccc3C)s2)on1,-5,.,-5,13,-19
COC(=O)CNC(=O)C1CCCN1C(=O)CNC(=O)OCc1ccccc1 (stereo not drawn),-9,-15,3,4,-4
COc1ccc(-c2ccc(OC)c([C@H]3[C@@H]4C=CCC[C@@]4(C)C(=O)N3Cc3ccccc3)c2)cc1OC,14,-2,-3,9,-2
O=C(c1ccc2c(=O)n3c(nc2c1)CCCCC3)N1CCN(c2ccc(Cl)cc2)CC1,-13,6,-7,1,-2
CC(Sc1ncnc2sc(-c3ccccc3)cc12)C(=O)N1CCNC1=O (stereo not drawn),-41*,21,-1,13,10
O=C(NCc1ccccc1)c1cccc(COc2ccccc2Cl)c1,-5,-18,-5,6,-1
COc1cccc(-c2nc3c(C#N)c[nH]n3c2NC2CCCCC2)c1,-37*,.,-2,3,-2
CCOc1ccc(CN2CCN(Cc3[nH]c4ccccc4c3C)CC2CCO)cc1 (stereo not drawn),-1,-17,-1,48*,-13
COc1ccc(NS(=O)(=O)c2cccc(C(=O)NCC(c3ccc(OC)cc3)N3CCCCC3)c2)cc1 (stereo not drawn),.,-57*,.,.,-14
CCOC(=O)CC(S(=O)(=O)c1ccccc1)S(=O)(=O)c1ccccc1,.,-95*,.,.,-13
COc1cc(-c2n[nH]c(=S)n2/N=C/c2cccn2C)cc(OC)c1OC,-59*,-8,-2,78*,-5
Cc1cccc(C)c1-n1nnnc1C(c1cc2ccccc2o1)N1CCN(C/C=C/c2ccccc2)CC1 (stereo not drawn),.,-74*,.,.,-18
COCCCOc1cc(C[C@@H](C[C@H](N)[C@@H](O)C[C@H](C(=O)NCC(C)(C)C(N)=O)C(C)C)C(C)C)ccc1OC,.,.,.,.,12
COc1ccc2c(c1OC)C(=O)OC2CC(=O)O (stereo not drawn),-30*,-55*,0,1,0
F[Si-2](F)(F)(F)(F)F,.,.,.,.,-3
Cc1cc(C)nc(NS(=O)(=O)c2ccc(NC(=O)COc3ccccc3)cc2)n1,-18,20,-7,1,1
O=C(COC(=O)C1CC2C=CC1C2)Nc1cccc(S(=O)(=O)N2CCCCC2)c1 (stereo not drawn),-13,7,-5,8,31*
COc1ccc(S(=O)(=O)c2c(Nc3c(C)cccc3C)sc(C(=O)c3ccc4c(c3)OCO4)c2N)cc1,13,.,-1,31*,-12
N/C(=N\N=C\c1ccc(Cl)cc1)N/N=C/c1ccc(Cl)cc1,.,.,.,.,5
O=C(O)c1ccc(S(=O)(=O)N2CCC(n3nnc4cc(C(F)(F)F)ccc43)CC2)cc1,-26,-11,-5,2,11
Cc1ccc(S(=O)(=O)NCC2CCC(C(=O)NCc3cccnc3)CC2)cc1 (stereo not drawn),-32*,-9,-7,2,-6
CCN(C#N)c1nc(NC(C)C)nc(NC(C)C)n1,-3,15,2,11,32*
SMILES,D1 antag,DRD3 antagonist,D1 potentiator,D1 ag,D3 ag
CCN1C(=O)[C@H]2[C@H]3CN=C(SCc4ccc(Cl)cc4)N3[C@@](Cc3ccccc3)(C(=O)OC)[C@H]2C1=O,.,-63*,.,.,-48
COC(=O)[C@H](Cc1ccccc1)NC(=O)c1cc(COc2c(F)cccc2F)on1,-20,-1,-1,31*,-12
O=C(c1ccccc1)N1CCC(CC2CC(c3cccc(Br)c3)=NO2)(C(=O)NCC2CCCCC2)CC1 (stereo not drawn),-53*,-18,-9,2,-47
Cc1ccc(OC(=O)c2ccc(Br)o2)cc1,-48*,-4,4,102*,2
CCCCOC(=O)CSc1nnc(-c2ccc(C)cc2)o1,-6,.,-1,-2,-11
OC[C@H]1O[C@@H](O[C@@H]2[C@@H](CO)O[C@](O)(CO)[C@H]2O)[C@H](O)[C@@H](O)[C@H]1O,.,.,.,.,0
COc1cc2sc3cc(NCc4ccc5c(c4)OCO5)ccc3c(=O)c2cc1OC,.,66,.,.,41*
COC(=O)c1c(NC(=O)CN2C(=O)C(=O)N(C(C)C)C2=O)sc(C)c1C,-37*,11,-3,0,-5
Cc1nn(CC(=O)N2CCN(c3ccccc3F)CC2)c(=O)c2cccn12,-5,.,-3,11,4
CC(=O)Nc1c(C)nn(-c2ccccc2)c1N1CCC(C(=O)Nc2ccccc2F)CC1,-30,.,2,-1,7
Cc1c(C(=O)NCC2CCCO2)oc2ccc(S(=O)(=O)N3CCCC3)cc12 (stereo not drawn),-5,51,-4,5,1
COc1ccc(-c2cc(C(=O)OCc3ccccn3)c3ccccc3n2)cc1,-34*,37,-7,13,8
Cn1cc(-c2coc3c(C(=O)NCc4cccc(Cl)c4)cccc23)cn1,.,1,.,.,-1
CN1OC[C@@H]2CN(S(=O)(=O)c3cc(Cl)cc(Cl)c3)[C@H](c3ccc(-c4ccc(C#N)cc4)cc3)C[C@@H]21,.,0,.,.,9
CC(=O)N1CCCc2cc(S(=O)(=O)N3CCC(N(C)C(C)C)CC3)ccc21,-5,.,-6,2,0
Cn1c(SCC(=O)c2ccccc2)nc2cccnc21,1,-29,-4,3,2
Cc1ccc2oc(=O)c3cc(C(=O)NCCCN4CCc5ccccc5C4)sc3c2c1,-1,-55*,-2,-3,-13
O=C(CSc1nnnn1C1CC1)N1CCN(Cc2ccccc2F)CC1,-34*,12,1,2,-1
COC(=O)c1ccc(-n2nnc(-c3nsc(NC(=O)c4ccc(Cl)cc4)n3)c2C)cc1,-55*,.,1,3,6
C#CCNC(=O)C[C@@H]1C[C@@]2(C(=O)OC)CC(C)(C)CC=C2N(CCCCCCCC)C1=O,.,-5,.,.,11
Cc1ccc2nc(C3CCCCC3)c(Cc3ccccc3)n2c1,.,-22,.,.,-7
C=CCSSSCC=C,.,.,.,.,-8
COc1ccccc1/C=C\C(=O)NCC(=O)N/N=C(/C)c1cccc([N+](=O)[O-])c1,-65*,1,-2,-1,-14
N#C/C(=C/c1ccc(-c2ccc(Br)cc2)o1)C(=O)NC1CCCCC1,5,5,1,7,10
Cc1nn(-c2ccccc2)c(C)c1NC(=O)COc1ccc2ccccc2c1,-11,21,-2,15,31*
O=C(OC[C@H]1O[C@](O)(COC(=O)c2cccnc2)[C@@H](OC(=O)c2cccnc2)[C@@H]1OC(=O)c1cccnc1)c1cccnc1,.,.,.,.,-8
Cc1ccc(C2(c3ccc(C)cc3)CC2C(=O)Nc2ccc([N+](=O)[O-])cc2O)cc1 (stereo not drawn),-24,-66*,-3,7,-5
COc1ccc(Nc2cc(C)c3cc(NC(=O)c4cc(OC)cc(OC)c4)ccc3n2)cc1,-4,.,2,4,8
